# PubChem BioAssay AID504720 (Sanford-Burnham Center for Chemical Genomics, 2011)
# Hit rate of the full screen: of about 350,000 compounds, about 1,100 (0.31%) were called active. Rule as the data show it: active = activation above about 50%; inactive = the rest. The entries come from a sample that favours actives as a whole.
# Biological target: Endoribonuclease toxin MazF (Escherichia coli (strain K12)) (UniProt P0AE70)
# Test: activators of E. coli MazEF toxin-antitoxin RNase, primary screen, biochemical, fluorescence, uHTS (AID 504720)
# Details: FAM/BHQ RNA-DNA oligo cleavage fluorescence, 5 h, at 20 µM, stronger effect = higher value
# Endoribonuclease toxin MazF (Escherichia coli (strain K12)), sequence (P0AE70 whole entry, looked up): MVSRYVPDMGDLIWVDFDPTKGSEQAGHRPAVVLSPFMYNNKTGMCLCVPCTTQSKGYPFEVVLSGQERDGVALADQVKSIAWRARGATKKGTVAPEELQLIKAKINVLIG
row,SMILES,activation
1,CC(C(=O)Nc1ccc(O)c(C(=O)O)c1)N1C(=O)/C(=C/c2cccs2)SC1=S (stereo not given),3.14% (inactive)
2,CCC(=O)Nc1cccc(NC(=O)c2cccnc2)c1,335% (active)
3,CC(=O)Nc1ccc(C(=O)N(C2=NC(C)CS2)c2ccc(Cl)cc2)cc1 (stereo not given),2.92% (inactive)
4,O=C(COC(=O)Cn1[nH]c(=O)c2ccccc2c1=O)Nc1ncc(Cl)cc1Cl,-9.39% (inactive)
5,COCCN(CCOC)S(=O)(=O)NC[C@H]1O[C@@H](n2cnc3c(N)ncnc32)[C@H](O)[C@@H]1O,5.68% (inactive)
6,COc1cccc(OC)c1CN(C)C(=O)c1cnccc1C(F)(F)F,-0.62% (inactive)
7,C[C@@H](NC(=O)OC(C)(C)C)c1nnc(S(=O)(=O)Cc2ccccc2)o1,8.87% (inactive)
8,CN(c1ccccc1)c1ccc([N+](=O)[O-])c2nonc12,72.5% (active)
9,CCn1nc(C(=O)NNC(=O)C2CSC3(C)CCC(=O)N23)c2ccccc2c1=O (stereo not given),1.5% (inactive)
10,Cc1ccc(S(=O)(=O)N2CCN(C(=O)COC(=O)c3c(C)cc(C)cc3C)CC2)c(C)c1,2.63% (inactive)
11,Cc1ccc2cccc([N+](=O)[O-])c2n1,4.29% (inactive)
12,COc1ccc(NC(=O)c2oc3ccc(S(=O)(=O)N4CCOCC4)cc3c2C)cc1,8.57% (inactive)
13,CC(=O)N1C(=O)/C(=C2\SC(=S)N(NC(=O)c3ccc(O)cc3)C2=O)c2ccccc21,4.76% (inactive)
14,Cc1ccc(S(=O)(=O)N2CCN(C(=O)Cn3c(=O)cnc4ccccc43)CC2)c(C)c1,52.1% (active)
15,Cc1nc(Nc2ccc(S(=O)(=O)N3CCCC3)cc2)c2nnn(Cc3ccccc3)c2n1,12.1% (inactive)
16,CN(C(=O)CN1C(=O)NC(C)(CCc2ccccc2)C1=O)c1ccccc1 (stereo not given),-1.8% (inactive)
17,CCN1/C(=C\c2ccc3ccccc3[n+]2CC)Sc2cc(C)ccc21,79.5% (active)
18,COc1ccc(Cn2c(O)c(/C=C3/C=CC=N3)c(=O)[nH]c2=O)cc1,79.2% (active)
19,CCCN=C1N(C)C[C@@H]2[C@@H]3C(=O)N(Cc4ccccc4)C(=O)[C@@H]3[C@](C)(C(=O)OC)N12,3.52% (inactive)
20,CN(CCNC(=O)c1cc2c(-c3ccccc3F)nn(C)c2s1)C1CCCCC1,18.1% (inactive)
21,CCN(CC)CCOc1ccc2c(c1)C(=NNC(=O)c1ccccn1)c1cc(OCCN(CC)CC)ccc1-2,-0.85% (inactive)
22,Cc1ccsc1CNn1cnnc1SCc1ccccc1F,54.5% (active)
23,Cn1nc(C(F)(F)F)cc1-c1ccc(/C=C(\C#N)C(=O)c2cccc(C(F)(F)F)c2)s1,730% (active)

row,SMILES,activation
1,CC(C)(C)C1CCC(C(=O)Nc2cccnc2)CC1 (stereo not given),5.13% (inactive)
2,C=CC[C@H](CC(=O)N(CCO)Cc1ccccc1)C(=O)N[C@@H](COC(=O)[C@@H](CC=C)Cc1ccc(F)cc1)Cc1ccccc1,-7.46% (inactive)
3,C[C@@H](Nc1nc(-c2ccccc2)nc2c1oc1ccccc12)C(=O)O,0.442% (inactive)
4,COC(=O)c1c(-c2ccsc2)oc2ccc(-c3cc(OC)c(OC)c(OC)c3)cc12,1.83% (inactive)
5,COc1cc(S(=O)(=O)N2CCN(C(=O)C3CC3)CC2)ccc1NC(C)=O,3.42% (inactive)
6,Cc1ccc(C(=O)O)cc1N1C(=O)CCCC1=O,4.24% (inactive)
7,CC(C)c1ccc(NC2CCCN(C(=O)c3ccncc3)C2)cc1 (stereo not given),5.6% (inactive)
8,CN(C)c1ccc(Nc2c3c4c(cccc4n(C)c2=O)C(=O)c2ccccc2-3)cc1,178% (active)
9,COCCn1c(=NC(=O)c2ccccc2[N+](=O)[O-])sc2cc(S(C)(=O)=O)ccc21,15.4% (inactive)
10,CCCn1c(=O)c2c(C(F)(F)F)cc(-c3cccs3)nc2n(CCC)c1=O,11.8% (inactive)
11,COc1cccc2c1OCC(CN1CCN(C3CCCCC3)C(CCO)C1)=C2 (stereo not given),0.264% (inactive)
12,Cc1ccc(Nc2nc(-c3ccc(O)cc3O)cs2)nc1,17.4% (inactive)
13,O=C(COC(=O)c1ccccc1C(=O)N1CCN(c2ccccc2)CC1)NCc1ccccc1,67.3% (active)
14,CN(C)CCNC(=O)C(C(=O)c1ccccc1)n1ccccc1=O (stereo not given),5.66% (inactive)
15,O=C(NCCOc1ccccc1)N1[C@H]2CC[C@@H]1C=C(c1ccc(F)cc1OCc1ccccc1)C2,-1.59% (inactive)
16,CCOc1ccc(N2C(=O)CN(c3cccc4ccccc34)C2=S)cc1,1.98% (inactive)
17,Cc1c(C(=O)NCCN(C)C)oc2ccc(S(=O)(=O)N3CCCC3)cc12,111% (active)
18,Cn1nc(C(F)(F)F)cc1C(=O)O,11.7% (inactive)
19,Cc1ccnc(N2CCN(C(=O)CSc3nc4ccccc4nc3N3CCCCC3)CC2)c1,-5.31% (inactive)
20,Cc1ccccc1OCc1nnc(SCC(=O)N2c3ccccc3Sc3ccc(Cl)cc32)o1,-5.1% (inactive)
21,Cc1nc(Nc2ccccc2F)c2nnn(Cc3ccccc3Cl)c2n1,61.6% (active)
22,Cc1ccc(S(=O)(=O)N2CCN(C(=O)CSc3cc(C)ccc3C)CC2)c(C)c1,-11.9% (inactive)
23,CCN1C[C@@H]2[C@@H]3C(=O)N(Cc4ccccc4)C(=O)[C@@H]3[C@](Cc3ccccc3)(C(=O)OC)N2C1=NC1CCCCC1,37.9% (inactive)

row,SMILES,activation
1,O=c1oc2ccccc2cc1-c1csc(Nc2ccc(O)cc2)n1,78.3% (active)
2,NC1=NC(=O)C(Cc2cccc(Cl)c2Cl)S1 (stereo not given),-10% (inactive)
3,Cc1nc([N+](=O)[O-])cn1CC(=O)Nc1ccc(Cl)cc1,7.49% (inactive)
4,O=C1CN(C(=O)c2cc(F)cc(F)c2)c2ccccc2N1,10.5% (inactive)
5,CC(=O)c1ccc(N2CCN(CC(=O)Nc3ccccc3N3CCOCC3)CC2)cc1,4.75% (inactive)
6,CN(C)Cc1c(O)ccc2occ(C(O)c3ccccc3)c12 (stereo not given),8.71% (inactive)
7,CCOC(=O)CSc1nc(C)cc2c1C(=O)OC2,2.74% (inactive)
8,Cc1cc(C)cc(Oc2c(C(F)(F)F)oc3cc(OCC(=O)O)ccc3c2=O)c1,2.37% (inactive)
9,CC(C)c1nc(SCC(=O)Nc2cccc(C(=O)O)c2)c2c3c(sc2n1)CCCC3,3.75% (inactive)
10,COc1cc(N2CCCC2)c(OC)cc1/C=C(/C#N)c1cccc(Br)c1,-128% (inactive)
11,COc1cc(Cl)c(C)cc1NC(=O)COC(=O)c1cc(SC)ccc1Cl,-5.68% (inactive)
12,CC(C)(C)[C@H]1C=C(C(=O)NCc2ccccc2)O[C@@H](OCc2ccc(CO)cc2)C1,3.75% (inactive)
13,Cc1nn2c3cc(N4CCOCC4)ccc3nc2c2ccccc12,31.7% (inactive)
14,Cc1c(C(=O)NCCN2C(=O)S/C(=C\c3cccs3)C2=O)cccc1[N+](=O)[O-],9.61% (inactive)
15,O=C(NNC(=S)Nc1ccc(F)cc1)[C@H]1C[C@@H]1c1ccccc1,12.2% (inactive)
16,O=C(COC(=O)CNC(=O)C1CCCCC1)NCc1ccccc1,0.98% (inactive)
17,CCN(CC(=O)NCc1cccs1)C(=O)c1cccc(S(=O)(=O)Nc2ccccc2OC)c1,2.02% (inactive)
18,Cc1ccc(CNC(=O)CSc2nnc3c(n2)[nH]c2ccc(F)cc23)cc1,18.4% (inactive)
19,CN(C)c1ccc(/C=C2\NC(=S)N(Cc3ccccc3)C2=O)cc1,56.4% (active)
20,CC(=O)Oc1cc2c(C(=O)NCCN3CCOCC3)c(C)oc2c2ccccc12,-12.4% (inactive)
21,O=C(Nc1ncc2c(n1)-c1ccccc1OC2)c1ccc(Cl)cc1,3.08% (inactive)
22,O=C1CC(Sc2ncn[nH]2)C(=O)N1c1ccccc1 (stereo not given),3.68% (inactive)
23,O=C(NCCCNC(=O)NC1CCCCC1)NC1CCCCC1,6.46% (inactive)

row,SMILES,activation
1,CCOC(=O)N1CCN(C(=O)c2ccc3nc4cc(Cl)ccc4c(=O)n3c2)CC1,-2.93% (inactive)
2,COc1ccc(CNC(=O)CCC(=O)Nc2nnc(C(C)C)s2)cc1,7.7% (inactive)
3,COc1cc(S(=O)(=O)N(Cc2cccs2)C2CC2)ccc1-n1cnnn1,7.76% (inactive)
4,CCOc1ccc(N2C(=O)Nc3ccccc3C2(O)C(=O)NCc2ccco2)cc1 (stereo not given),-28.4% (inactive)
5,CC1CC(C)CN(S(=O)(=O)c2cccc(C(=O)N3C(=O)c4cccc(N)c4C3=O)c2)C1 (stereo not given),3.79% (inactive)
6,Cc1nc(SCC(=O)Nc2cc(C)on2)c2c3c(sc2n1)CCCC3,63.5% (active)
7,CC(=O)OC1CCC2(C)C(=CCC3C4CC(=O)N(O)C(=O)C4(C)CCC32)C1 (stereo not given),1.13% (inactive)
8,COc1cccc(NC(=O)c2ccc3c(SCC(=O)O)c4c(nc3c2)CCCC4)c1,0.29% (inactive)
9,COc1ccc(C(C(=O)NC2CCCCC2)N(C(=O)c2snc(C(N)=O)c2N)c2ccccc2OC)cc1 (stereo not given),6.68% (inactive)
10,COC(C/C=C/C(=O)[C@@H](C)OCc1ccccc1)OC,-1.24% (inactive)
11,Cn1c2ccccc2n2c(=O)c(=O)n(CC(=O)c3ccc(F)cc3)nc12,-20.6% (inactive)
12,CCC(C)(C)NC(=O)C(c1ccccn1)N(C(=O)c1csnn1)c1ccccc1 (stereo not given),5.61% (inactive)
13,CC(CCc1ccccc1)NCC(O)c1cccc([N+](=O)[O-])c1 (stereo not given),11.5% (inactive)
14,O=C(c1ccc(Cl)nc1)N1CCN(S(=O)(=O)c2ccc3c(c2)OCCO3)CC1,2.83% (inactive)
15,O=C(CN1C(=O)NC(Cc2ccccc2)(Cc2ccccc2)C1=O)NCC1CCCCC1,2.41% (inactive)
16,NC(CSC(c1ccccc1)(c1ccccc1)c1ccc(-c2ccccc2)cc1)C(=O)O (stereo not given),-7.6% (inactive)
17,Cc1ccc(CN2C(=O)N/C(=C/c3cc(C)n(-c4ccccn4)c3C)C2=O)cc1,-15.4% (inactive)
18,CCNC(=O)NC(=O)C(C)OC(=O)C1CCN(S(=O)(=O)c2ccccc2F)CC1 (stereo not given),5.47% (inactive)
19,COCCNC(=O)C(c1ccc(O)cc1)N(C(=O)CCC(=O)Nc1nccs1)c1ccc(C)cc1 (stereo not given),8.66% (inactive)
20,COCCCNc1nc2c(-c3cccc(C)c3)nnn2c2ccc(Cl)cc12,6.31% (inactive)
21,Cc1ccc(N=Cc2c(O)n(-c3nccs3)c(=O)c3ccccc23)c(C)c1,1250% (active)
